# Sampled rows, rich in hits. Any-hit rate of the full collection: about 3.1%.
# KKLEB cytotox – counter-screen for CF NF-kB inhibitors: cytotoxicity; KKLEB CF airway cells viability, ATPlite luminescence, overnight; hits give low values; cells stimulated with P. aeruginosa culture filtrate; activity change (cytotoxicity), % at 5 µM; hit rate 0.36% among 360,000;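 active means corrected activity change at or below -50% at 5 µM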
# CF NFkB inh – inhibitors of cystic fibrosis induced NF-kB; KKLEB NF-kB-GFP reporter, PAF-induced, GFP fluorescence overnight; inhibition, % at 5 µM; hit rate 0.86% among 360,000; AID 588850;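 active means at least 50% inhibition at 5 µM, scaled per plate between neutral and stimulator controls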;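 further: PAF is a Pseudomonas aeruginosa culture filtrate used as stimulus; plate controls were PAF-stimulated DMSO wells for no effect and unstimulated DMSO wells for full effect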
# HIF-2a inh – HIF-2a inhibition | hit rate 0.72% among 360,000 | AID 624352 | inhibition, % at 18.8 µM | 786-0 RCC cells HIF-2a reporter, luciferase luminescence, overnight;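 active means inhibition of the luminescence signal of 40% or more relative to plate controls, in a single-dose primary screen at 18.75 µM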
# Peg3 prom inh-1 – reduces Peg3 promoter-driven luciferase expression in HeLa | inhibition, % at 20 µM | hit rate 1.7% among 360,000 | HeLa PEG-Prom luciferase reporter, luminescence, overnight;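 active means inhibition of at least 50% at 20 µM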
# PPC-1+TRAIL kill – kills PPC-1 cancer cells in the presence of TRAIL; PPC-1 cells + TRAIL, ATPLite viability luminescence; cell killing (% activity), % at 4 µM or 5 µM; hit rate 0.41% among 220,000; AID 1443;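 active means cell killing above 50% in the first pass at 4 µM, then a duplicate retest at 5 µM averaging 50% or more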;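 further: plate controls were cells with TRAIL plus DMSO for no effect and medium-only wells lacking cells for full effect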
# C8 TRAIL sens – sensitizes caspase-8 expressing cells to TRAIL | NB7+C8 cells + TRAIL, ATPlite viability luminescence | inhibition (viability loss, TRAIL sensitization), % at 10 µM | hit rate 1% among 360,000 | AID 624354;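 active means compounds causing at least 50% loss of cell viability in the single-dose screen, relative to plate controls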
# Peg3 prom inh-2 – Peg3 promoter inhibition confirmation. shares compounds with Peg3 prom inh-1. inhibition, % at 20 µM. HeLa PEG-Prom luciferase reporter, luminescence, overnight. hit rate 84% among 1,300;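 active means at 20 µM dose, 40% or more inhibition averaged across four replicates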
# Active calls of the source: *; . = no result given.
SMILES,KKLEB cytotox,CF NFkB inh,HIF-2a inh,Peg3 prom inh-1,PPC-1+TRAIL kill,C8 TRAIL sens,Peg3 prom inh-2
COc1ccc2nc(Nc3nc(CSc4nnnn4-c4ccccc4)cc(=O)[nH]3)nc(C)c2c1,-46,23,5,74*,19,37,44*
CCOc1ccc(C(=O)O/N=C(\N)c2ccccn2)cc1,-28,13,68*,114*,.,93*,95*
Cc1nc2c(-c3ccc(Cl)cc3)c(C)[nH]n2c(=O)c1Cc1ccccc1,-11,16,-22,59*,5,29,67*
COc1ccc(C(=O)Nc2ccc(NC(=O)c3ccccn3)cn2)cc1,-5,-3,-90,-86,.,10,.
O=C(NC1CCCC1)c1cc(-c2ccc(Cl)cc2)on1,4,2,-251,-368,.,-10,.
O=C(NCc1ccccc1F)c1ccc2c(c1)OCO2,12,-3,-23,-36,-7,6,.
COc1cccc(N(C(=O)CS(=O)CC(=O)Nc2ccc(F)cc2)C(C(=O)NC2CCCCC2)c2cccs2)c1 (configuration not stated),-10,-1,12,60*,30,-8,20
CC(C)(C)OC(=O)NCc1ccc(CNC(=O)c2nc[nH]c2C(=O)N2CCN(C(=O)OC(C)(C)C)CC2)cc1,-11,-3,9,51*,.,30,28
O=[N+]([O-])c1ccc(N2CCCCC2)cc1NCCOc1ccccc1,-24,15,-86,-40,-16,18,.
CCC(C)(C)c1ccc(Oc2ccc(N)cc2)cc1,4,-28,88*,72*,8,23,91*
Cc1ccc(C(=O)CCS(=O)(=O)c2ccc(Br)cc2)cc1,6,10,12,22,.,-6,.
Nc1ccc2c(c1)C(O)c1cccc(C(=O)O)c1-2 (configuration not stated),-1,-7,8,5,.,18,.
O=C(CCl)N1c2ccccc2Sc2ccc3ccccc3c21,-22,26,32,107*,.,20,100*
CN(C)c1cccc(NC(=O)c2cccc3c(-c4ccc(F)c(F)c4)coc23)c1,-4,-7,-35,-46,.,-7,.
C=CCc1cccc(/C=N/NC(=O)C(C)Nc2cccc(C)c2)c1O (configuration not stated),-13,38,21,50*,11,18,44*
C/C(=N\NC(=O)c1c(Cl)c(C)nn1C)c1cccc(NC(=O)C2CCCC2)c1,4,-15,-21,-28,.,-3,.
COc1cccc(N2CCN(CC(=O)Nc3ccccc3C(=O)NCc3ccccc3)CC2)c1,-12,-6,25,57*,.,6,51*
Cc1ccc(C(=O)CC(=O)c2ccccc2)cc1,2,-22,-285,-326,.,0,.
Cc1oc(=O)c(NC(=O)c2ccccc2)cc1C(N)=O,-3,5,4,2,4,-24,.
COc1ccc(-n2cc(CNC3CCN(C)CC3)c(-c3cccc(F)c3)n2)cc1,-7,14,-3,52*,33,3,60*
N=c1n(CC(=O)c2ccc([N+](=O)[O-])cc2)c2ccccc2n1Cc1ccccc1,-31,3,12,66*,4,15,42*
CC(C)NC(=O)c1cc(C2CCCCN2S(=O)(=O)c2cccc3cccnc23)on1 (configuration not stated),14,-11,12,0,.,-9,.
CN[C@H]1C[C@H]2c3[nH]c4ccc(-c5cccc(C)c5)cc4c3CCN2C[C@H]1[C@H](C)O,-15,25,34,90*,.,4,98*
COc1ccc(Oc2cn[nH]c2-c2ccc(O)cc2O)cc1,-3,14,-7,16,12,-3,.
O=C(COC(=O)Cc1c(F)cccc1Cl)NC(=O)c1ccccc1,1,3,4,10,.,10,.
SMILES,KKLEB cytotox,CF NFkB inh,HIF-2a inh,Peg3 prom inh-1,PPC-1+TRAIL kill,C8 TRAIL sens,Peg3 prom inh-2
CCOC(=O)C1(C)CCCN(C(=O)c2c(F)cccc2F)C1 (configuration not stated),2,14,5,-3,.,-18,.
COc1cc2nc(SCC(=O)NCc3ccco3)n(Cc3ccc(Cl)cc3)c(=O)c2cc1OC,5,42,20,51*,-5,16,12
COCCNC(=O)C1Cc2c(-c3cccc(NC(C)=O)c3)ccnc2O1 (configuration not stated),4,-19,9,19,.,9,.
COc1ccccc1N1CCN(S(=O)(=O)CCNC(=O)CCc2ccccc2)CC1,13,-38,15,-8,.,7,.
COc1cc(/C=C/C(=O)O)cc(S(=O)(=O)Nc2ccccc2C(=O)NCc2ccco2)c1OC,10,6,9,4,.,5,.
CN(C(=O)c1cccc(NC(=O)Cc2ccc(NC(=O)C3CCN(C(=O)C4CCC4)CC3)cc2)c1)C1CCC1,14,-8,0,-14,.,-3,.
Cc1ccc(-c2nnc(N3CCN(c4ccccn4)CC3)c3ccccc23)cc1,-9,33,22,77*,2,27,84*
O=C1Nc2ccc(Br)cc2/C1=C/C(=O)c1ccccc1,9,18,23,98*,.,3,.
COc1ccccc1N(CC(=O)N/N=C/c1c(O)ccc2ccccc12)S(C)(=O)=O,-2,1,22,50*,36,52*,70*
O=C(Nc1ccc(-c2cn3ccsc3n2)cc1)c1ccc(F)c(S(=O)(=O)N2CCOCC2)c1,25,-40,-78,80*,20,48,96*
COc1ccc(S(=O)(=O)N2CCC(C(=O)Nc3ccc(S(=O)(=O)N4CCCC4)cc3)CC2)cc1OC,-6,14,8,1,.,5,.
Cc1cccc(NC(=O)C(Cc2ccccc2)c2nn[nH]n2)c1C (configuration not stated),-6,3,17,7,.,3,.
NC(=O)CC(NC(=O)Cc1cccc2ccccc12)c1ccc(NC2CCCCC2)c([N+](=O)[O-])c1 (configuration not stated),-22,11,-11,78*,10,-8,14
c1cc2c3c(cccc3c1)NC1(CCC3(CC1)Nc1cccc4cccc(c14)N3)N2,0,-28,-15,76*,10,18,75*
CC1=C(C(=O)N2CCOCC2)CC(CC(=O)NCCc2ccccn2)C(=O)N1Cc1ccccc1 (configuration not stated),-2,-13,-1,-6,.,11,.
Cc1cc(NC(=O)c2c(-c3c(F)cccc3Cl)noc2C)no1,7,7,19,6,35,-5,.
CCc1nc(SCC(=O)Nc2ccccc2Cl)n[nH]1,-9,1,-3,-7,.,9,.
CC(C)NC(=O)[C@H]1N2C(=O)c3ccccc3C2SC1(C)C (some centres not stated),11,1,18,6,.,-3,.

# High-throughput results from PubChem BioAssay.
